# High-throughput results from PubChem.
# JMJD2A Tudor inh – qHTS Assay for Inhibitors of JMJD2A-Tudor Domain; AlphaScreen JMJD2A-Tudor / H3K4me3 peptide binding; Potency, µM (doses to about 114 µM), for the others: at the top dose activity change, negative = inhibition, actives largely listed as inhibitors; 4.4% of 390,000 active; AID 504339, 2011; note: potency is the fitted concentration of half-maximal effect; % is set by controls: 0 for no effect and ±100 for the full control effect; nearly all actives have a fitted effect of over 50% in size
# CtBP-E1A blk – qHTS Assay for Inhibitors of the CtBP/E1A Interaction; activity change, % (no concentration beside the values); AlphaScreen GST-E1A/His-CtBP binding, 1536-well; hits give low values; CtBP / adenovirus E1A interaction (AlphaScreen); 0.49% of 340,000 active; AID 651724, 2012; in the data active = activity change below about -65%; inconclusive = mostly about -30% to -63%; note: % is set by controls: 0 for no effect and ±100 for the full control effect
#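 Steps: dispense buffer (Tris pH 8.0, NaCl 300 mM, TCEP 1 mM, BSA, Tween 20); add 5X protein mix (GST-E1A, His-CtBP, 125 nM each); pin 23 nL compound; 2 h at 37 °C, dark; add 5X beads (50 ug/mL); 1 h; read.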
# Six1-Eya2 inh – qHTS Assay for Inhibitors of the Six1/Eya2 Interaction; Homeobox protein SIX1 (Homo sapiens) + Protein phosphatase EYA2 (Homo sapiens), …; AlphaScreen GST-Six1/His-Eya2 binding, biochemical; hits give low values; activity change, % (concentration not given with the values); 0.56% of 360,000 active; in the data active = activity change below about -65%; inconclusive = mostly about -30% to -63%; note: % is set by controls: 0 for no effect and ±100 for the full control effect
# Target sequence (O00167 whole entry, looked up): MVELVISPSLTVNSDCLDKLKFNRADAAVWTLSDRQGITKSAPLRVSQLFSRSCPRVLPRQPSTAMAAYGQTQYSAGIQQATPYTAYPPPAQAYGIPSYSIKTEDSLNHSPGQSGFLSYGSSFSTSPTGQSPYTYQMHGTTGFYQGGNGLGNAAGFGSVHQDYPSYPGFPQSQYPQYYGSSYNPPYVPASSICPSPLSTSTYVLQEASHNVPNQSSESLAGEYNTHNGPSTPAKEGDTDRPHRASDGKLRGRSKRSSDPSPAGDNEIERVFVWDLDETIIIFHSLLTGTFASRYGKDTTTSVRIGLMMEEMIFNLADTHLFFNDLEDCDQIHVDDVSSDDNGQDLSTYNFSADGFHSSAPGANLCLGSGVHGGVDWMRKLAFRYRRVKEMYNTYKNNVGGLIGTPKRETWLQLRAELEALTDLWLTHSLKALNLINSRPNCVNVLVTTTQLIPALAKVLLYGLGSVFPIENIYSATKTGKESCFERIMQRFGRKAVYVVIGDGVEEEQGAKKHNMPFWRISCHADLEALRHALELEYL
# Target sequence (Q15475 whole entry, looked up): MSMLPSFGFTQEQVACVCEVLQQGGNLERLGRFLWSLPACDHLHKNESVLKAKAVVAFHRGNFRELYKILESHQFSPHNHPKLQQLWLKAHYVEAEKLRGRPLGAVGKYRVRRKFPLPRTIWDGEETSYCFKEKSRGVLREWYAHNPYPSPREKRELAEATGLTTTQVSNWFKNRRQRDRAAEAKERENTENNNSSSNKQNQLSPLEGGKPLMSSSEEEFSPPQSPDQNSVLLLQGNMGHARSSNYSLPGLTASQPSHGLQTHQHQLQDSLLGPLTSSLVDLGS
#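 Six1/Eya2 binding was read as AlphaScreen signal after compounds were pinned into GST-Six1 plus His-tagged Eya2 (5X stock 250/500 nM) in pH 8.0 Tris/NaCl/TCEP buffer, beads added, then incubated 1 h, 37 C, dark.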
# G9a inh – qHTS Assay for Inhibitors of Histone Lysine Methyltransferase G9a | Potency, µM (top dose mostly 102 µM), for the others: at the highest dose activity, negative = inhibition, hits mostly inhibitors | 8.8% of 350,000 active | G9a H3K9 monomethylation, AlphaScreen, 2 h | Histone-lysine N-methyltransferase EHMT2 (Homo sapiens), Q96KQ7; note: potency is the fitted concentration of half-maximal effect; % is set by controls: 0 for no effect and ±100 for the full control effect; nearly all actives have a fitted effect of over 75% in size
#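 Using a bead-based AlphaScreen, monomethylated H3K9 product from 2 h room-temperature reactions (G9a 20 nM, peptide 500 nM, SAM 20 uM) was detected with 0.5 ug/mL rabbit anti-H3K9me1 antibody.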
# HP1b binding inh – HTS for Inhibitors of HP1-beta Chromodomain Interactions with Methylated Histone Tails | Potency, µM (doses to about 114 µM), for inactives: at the highest dose activity change, negative = inhibition, usual class: inhibitors | 0.56% of 390,000 active | AlphaScreen HP1-beta / biotin-H3K9me3 peptide binding; note: potency is the fitted concentration of half-maximal effect; nearly all actives have a fitted effect of over 70% in size
#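 AlphaScreen: HP1-beta (50 nM) preformed 30 min with biotin-H3(1-18)K9me3 peptide (50 nM) in PBS pH 7.4, 0.01% Tween-20. Compound added for 30 min at RT, then streptavidin donor/nickel chelate acceptor beads (10 ug/mL) for 30 min.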
# BAZ2B block – qHTS Assay for Inhibitors of BAZ2B. Bromodomain adjacent to zinc finger domain protein 2B (Homo sapiens), Q9UIF8. AlphaScreen BAZ2B-H3K14Ac peptide displacement. Potency, µM (series often up to 114 µM), without a hit: at the highest dose activity change, negative = inhibition, usual class: inhibitors. 4.4% of 360,000 active. AID 504333, 2011; note: potency is the fitted concentration of half-maximal effect; % is set by controls: 0 for no effect and ±100 for the full control effect; nearly all actives have a fitted effect of over 60% in size
#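 Protein-peptide AlphaScreen: BAZ2B 50 nM, b-H3K14Ac 50 nM, 1x PBS pH 7.4 + 0.01% Tween-20. Preincubation 30 min RT; cpd 30 min RT (top 110 uM); beads 20 min RT, light-protected.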
# An asterisk follows results filed as active; ? = inconclusive; / = no result shown; [ ] = another dose, or the depositor's remark. Shown are actives, neighbours in structure and some others; about 10% of the full set was active somewhere. Unless noted, calls come from the whole dose curve; as a rule, active = well fitted inhibition curve with a large enough effect; inconclusive = small, poorly fitted or top-dose-only effect; inactive = no such curve, though single readings can be large or run the other way.
SMILES,JMJD2A Tudor inh,CtBP-E1A blk,Six1-Eya2 inh,G9a inh,HP1b binding inh,BAZ2B block
COc1ccc2c(c1)c1c(c(=O)n(-c3ccc(OC)c(OC)c3)c(=O)n1CC(=O)N1CCCC1)n2C,-9%,/,/,-32%[59 µM],9%,-18%
CCCCN(CCCC)S(=O)(=O)c1ccc(N2CCCC2=O)c([N+](=O)[O-])c1,32µM*,-1,-1,/,-8%,/
Cc1ccc(S(=O)(=O)N2CCCC(C(=O)NC3CCCC3)C2)cc1Cl (stereo not drawn),-5%,5,8,9%,38%,-3%
COc1ccccc1NC(=O)Cn1c(C)cc(C)c(C#N)c1=O,-1%,/,/,-1%[59 µM],28%,-1%
Cc1ccc2c(CC(=O)Nc3cccc(Cl)c3C)coc2c1,-16%,/,/,-17%[59 µM],25%,-18%
Cc1ccc2c(c1)C1(C=CC(=O)C=C1)CC(=O)N2C,-22%,/,/,/,25%,/
S=C1NC2(CCCCC2)NN1c1ccccc1,-25%,8,8,14µM*,54%,79µM*
CN(CCCC(=O)Nc1ccc(Br)cc1F)S(=O)(=O)c1ccccc1,1%,/,1,35µM*,18%,0%
Cc1cc(NC(=O)CSc2cn(CCNC(=O)c3ccc(Cl)cc3)c3ccccc23)no1,-6%,-3,-5,?,41%,-8%
COc1ccc(Nc2nc(NC(C)(C)C)nc(N3CCCC3)n2)c(OC)c1,28µM*,?,?,40µM*,?,35µM*
O=C(NC(=S)N1CCCCCC1)c1ccccc1,-16%,3,2,/,37%,?
COc1ccc(/C=C/C(=O)Nc2ccc(-n3nncc3-c3ccc(OC)c(OC)c3)cc2)cc1OC,-11%,-8,-10,50µM*,22%,-3%
Cc1cc(C)nc(NC(=S)NC(=O)c2ccccc2F)n1,?,-1,-1,/,12%,/
COc1cccc(OCC(O)CN2CCN(C)CC2)c1 (stereo not drawn),1µM*,4,14,25µM*,?,50µM*
COc1ccccc1NC(=O)CCNS(=O)(=O)c1ccc2[nH]c(=O)oc2c1,35µM*,0,0,8%,-3%,-21%
Cc1ccc(-c2cn3cccnc3n2)cc1NC(=O)Cc1ccccc1,-16%,/,/,11%[59 µM],28%[57 µM],1%
Cc1ccc2c(c1)-c1c(cnn1CC(=O)N1CCN(c3cccc(C(F)(F)F)c3)CC1)CO2,-30%,/,/,-4%[59 µM],5%,-11%
Cc1cc(C)c(NC(=O)COC(=O)CCc2ccc(S(=O)(=O)N3CCCCC3)cc2)c(C)c1,-12%,0,18,-1%,52%,-1%
C/C(=N\N=C1\NC(=O)C(Cc2ccccc2)S1)c1ccccc1 (stereo not drawn),63µM*,/,0,?,?,?
O=C(CSC1=NNC(c2ccccn2)S1)Nc1ccccc1 (stereo not drawn),6.3µM*,-94*,-94*,?,42%,5.6µM*
Cn1c(SCc2cccc3ccccc23)nnc1-c1ccco1,-8%,-6,-15,16µM*,13%,-27%
CC(C)CSc1n[nH]c(N)n1,-14%,-5,8,13%,0%,-7%
O=C(/C=C/c1cccs1)N1CCN(c2ccc(F)cc2)CC1,-8%,0,2,-3%,23%,-5%
COc1ccc(OCC(=O)N/N=C/c2ccc(N(C)C)cc2)cc1,-34%,-12,-13,45µM*,2%,?
COc1ccc(-c2nc(SC(CC(=O)NCCO)c3cccs3)n[nH]2)cc1 (stereo not drawn),1%,2,-1,45µM*,34%,-7%
SMILES,JMJD2A Tudor inh,CtBP-E1A blk,Six1-Eya2 inh,G9a inh,HP1b binding inh,BAZ2B block
CC(=O)c1cccc(NC(=O)CN2CCN(Cc3ccccc3)CC2)c1,0.79µM*,1,3,7.1µM*,?,?
Cc1cc(NS(=O)(=O)c2ccccc2)cc(Cl)c1O,89µM*,-12,8,2.2µM*,-26%,12%
CC12CCC(=O)C=C1CCC1C2CCC2(C)C(C(=O)CO)CC(O)C12 (stereo not drawn),-10%,2,-8,/,11%,/
Cc1ccccc1CC(=O)Nc1ccc(S(=O)(=O)N2CCN(C)CC2)cc1,-18%,12,-3,/,9%,-5%
CSc1cccc(-c2nnc(NC(=O)c3cccc(N4C(=O)CCC4=O)c3)o2)c1,?,-30,-26,7%,7%,?
CCOC(=O)N1CCc2c(sc3c2C(=O)NC(c2ccc(N(C)C)cc2)N3)C1 (stereo not drawn),?,/,/,?,-15%,?
O=C(Nc1cccnc1)Nc1ccc(Cl)cc1Cl,?,/,-7,50µM*,42%,-19%
CC(CNS(=O)(=O)c1ccc2c(c1)CC(=O)N2C)c1ccccc1 (stereo not drawn),-19%,1,3,-2%[59 µM],15%,-18%
O=C(N/N=C/c1ccco1)Nc1ccccc1,-10%,4,-6,79µM*,0%,2%
C[C@@H]1CN([C@H](C)CO)C(=O)CCCn2nncc2CO[C@H]1CN(C)S(=O)(=O)c1cccs1,/,1,1,/,/,/
Cc1ccc(NC2=C/C(=N/S(=O)(=O)c3cccs3)c3ccccc3C2=O)cc1C,-24%,-15,-6,0%[59 µM],-17%,?
CCOC(=O)c1cnc[nH]c1=O,-3%,-6,1,/,30%,/
Cc1ccc(C)c(N2CCN(C(c3ccc(N(C)C)cc3)c3nnnn3C(C)(C)C)CC2)c1 (stereo not drawn),?,2,-2,4.5µM*,-42%,-8%
COc1cc(CCC(=O)Nc2cccc(C(F)(F)F)c2)cc(OC)c1OC,-1%,8,14,45µM*,5%,-1%
CCOC(=O)c1sc(S(C)=O)c2c1CCc1conc1-2 (stereo not drawn),-15%,/,3,32µM*,43%,-3%
O=C1CCCC2=C1C(c1ccc(Br)cc1)c1c([nH]c(=S)[nH]c1=O)N2 (stereo not drawn),40µM*,0,-3,0.79µM*,-24%,?
Cc1cccc(OCC(=O)Nc2ccc3c(c2)nc(CCN2CCCCC2)n3C)c1,-23%,/,-14,-7%,13%[57 µM],-7%
